Hits are enriched below; roughly 1.1% of the tested compounds scored in any of these assays.
CatL block – blocks human cathepsin L protease activity; AID 460; inhibition, %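 (tested at 10 µM)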; P07711; 58,000 tested, 0.17% active; purified cathepsin L, fluorogenic substrate, fluorescence; in the data active = inhibition above about 45%;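 note: 0% = enzyme with no compound and 100% = no enzyme blank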
CatB mixtures – inhibitors of human cathepsin B in compound mixtures; P07858; inhibition, %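 (ten-compound pools at 5 µM per compound and 50 µM total)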; Purified cathepsin B, AMC dipeptide fluorescence; 62,000 tested, 0.06% active; AID 488; in the data active = inhibition above about 22%, passing the limit was not always enough; inconclusive = no clear call, values can overlap the other calls;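 note: 0% = enzyme without compound and 100% = no enzyme blank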
CatS block – blocks human cathepsin S protease activity | recombinant cathepsin S, AMC dipeptide fluorescence, pooled mixtures | inhibition, %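 (tested at 5 µM per compound within 10-compound mixtures)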 | 62,000 tested, 0.06% active | AID 501; in the data active = inhibition above about 32%, passing the limit was not always enough; inconclusive = no clear call, values can overlap the other calls;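 note: 0% = enzyme without compound and 100% = blank without enzyme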
Target sequence (P25774 115-331 limits assumed): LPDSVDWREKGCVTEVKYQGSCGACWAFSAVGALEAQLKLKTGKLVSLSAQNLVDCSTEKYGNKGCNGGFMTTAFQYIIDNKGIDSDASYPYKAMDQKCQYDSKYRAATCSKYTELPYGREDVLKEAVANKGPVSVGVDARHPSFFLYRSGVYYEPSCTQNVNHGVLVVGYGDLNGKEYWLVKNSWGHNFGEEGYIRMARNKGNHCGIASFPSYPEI
CatB inh – human cathepsin B inhibition. P07858. purified cathepsin B, fluorogenic substrate, fluorescence. inhibition, %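 (tested at 10 µM)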. 63,000 tested, 0.1% active. AID 453; in the data active = inhibition above about 21%;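 note: 0% = enzyme with no compound and 100% = no enzyme blank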
WNV protease inh – inhibitors of West Nile virus NS2B-NS3 protease; 65,000 tested, 0.18% active; z-score (test concentration not listed); WNV NS2B-NS3 protease, fluorogenic substrate Ex360/Em465; hits give low values; P06935; AID 577; in the data active = z-score below about -3
HER2 expr 66K – lowers expression of human Her2 kinase. P04626. SKBR-3 HER2 protein level, AlphaScreen, 18-24 h; hits give low values. HER2 level % of control, % at 10 µM. 65,000 tested, 0.69% active. AID 645;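 active = HER2 level under 5% of the carrier-only control; inconclusive = no clear call, values can overlap the other calls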;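 note: 100% = DMSO carrier and 0% = 500 nM PU-H71 HSP90 inhibitor; lower value means stronger loss of Her2 protein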
Active calls of the source: *; ? = inconclusive; . = not tested or not shown.

SMILES	CatL block	CatB mixtures	CatS block	CatB inh	WNV protease inh	HER2 expr 66K
CCc1ccccc1NC(=O)CSc1nnc([C@@H](N)Cc2c[nH]c3ccccc23)o1	119.7*	6.3	17.4	-0.1	-0.17	59.0
Cn1cccc1CNCCc1ccccc1F	54.1*	0.6	3.2	-2.4	-0.17	102.1
O=c1[nH]c2ccccc2n1CCCN1CCC(n2c(=O)[nH]c3cc(Cl)ccc32)CC1	-0.8	-9.4	2.1	0.8	-0.37	93.2
CN1CCN(c2ccc(C(N)=O)cc2N)CC1	-0.9	2.3	0.7	-1.4	-1.11	-19.6*
NCC1(CC(=O)O)CCCCC1	-8.3	2.7	-7.1	6.9	-0.00827	94.5
O=C1NC(=O)[C@]2(Cc3ccccc3N3CCN(c4ccccc4)CC32)C(=O)N1Cc1ccccc1 (stereo partly drawn)	-3.6	-5.8	-23.8	-2.0	-4.01*	68.7
COc1ccc(CC2C(=O)NC(=O)NC2=O)c(OC)c1	3.5	6.2	9.6	10.3	-0.29	71.7
CCn1nc(-c2cccs2)nc2c(=O)n(C)c(=O)nc1-2	81.3*	86.0*	86.8*	81.9*	-0.88	-0.1*
CCn1c(O)c(C(=O)CC2NCCc3ccccc32)c(=O)n(CC)c1=S (stereo not drawn)	9.0	.	.	7.8	0.81	-16.9*
CCCCCCn1c(N)c(C(=O)NCCN2CCOCC2)c2nc3ccccc3nc21	-63.9	2.2	18.7	-7.4	0.65	-5.8*
C=C(C)CSc1nnc([C@@H](N)Cc2c[nH]c3ccccc23)o1	.	-3.6	1.0	3.2	-0.79	87.2
N[C@@H](Cc1c[nH]c2ccccc12)c1nnc(SCc2ccc(Cl)cc2)o1	-2.5	42.1	-3.8	-1.5	1.12	41.7
Cc1cc(N2C(=O)C3CCCN3C2c2sccc2C)no1 (stereo not drawn)	13.0	0.1	11.0	11.4	-0.39	88.7
Cc1ccc(NC(=O)CSc2nnc([C@@H](N)Cc3c[nH]c4ccccc34)o2)c(C)c1	92.8*	-3.0	2.2	6.2	1.02	60.9
COC(=O)c1c(C)[nH]c(C(=O)C(Cc2ccccc2)N(C)C)c1C (stereo not drawn)	9.4	3.5	14.1	5.2	0.75	141.4
COc1ccc(Cn2c(O)c(C=NCCCn3ccnc3)c(=O)[nH]c2=O)cc1	25.6	.	.	0.8	-0.24	106.6
O=c1c2ccccc2nc(N2CCCC2)n1-c1ccc(Cl)cc1	-13.3	3.0	-5.2	2.3	0.03	104.8
COc1cc2c(cc1OC)-c1c(OC)c(OC)cc3c1C(C2)N(C)CC3 (stereo not drawn)	13.9	19.8	?	26.6*	1.63	86.8
